Rows were chosen to be rich in hits. Some 5.8% of all compounds tested hit in one or more screens of this group.
KB-3-1 cytotox: qHTS assay for MDR1-selective chemotherapeutics: Primary screen using the parental adenocarcinoma cell KB-3-1. Potency, µM (highest dose often 46.1 µM), hits mostly cytotoxic. AID 1347075, 2019. 1.4% of 400,000 active. KB-3-1 viability, CellTiter-Glo ATP luminescence, 72 h; further: nearly all actives have a fitted effect of over 60% in size
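KB-3-1 cells, DMEM (no phenol red) + 10% FBS; compound by pin transfer, 72 h, 37 °C. Readout: CellTiter-Glo luminescence after 10 min. Data normalized, curve-fitted.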
SW480 rereplic: A quantitative high throughput screen for small molecules that induce DNA re-replication in SW480 colon adenocarcinoma cells. SW480 DNA re-replication, Hoechst DNA content imaging, 48 h. Potency, µM (titrated, usually from 46.1 µM), usual class: activators. 1.8% of 340,000 active; further: nearly all actives have a fitted effect of over 55% in size
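Per well, 250 cells were exposed to pinned compound for 48 hr. Nuclear DNA was visualised with Hoechst (40 min, 37 C) and total object intensity recorded by fluorescence scanning.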
12-LOX inh: Primary qHTS assay for inhibitors of human arachidonate 12S-lipoxygenase (ALOX12): Round 2. purified 12hLO, xylenol orange hydroperoxide absorbance. Potency, µM (titrated, usually from 108 µM), hits mostly inhibitors. 1.1% of 580,000 active. AID 1671190, 2021. Polyunsaturated fatty acid lipoxygenase ALOX12 (Homo sapiens), P18054
Target sequence (P18054 whole entry, looked up): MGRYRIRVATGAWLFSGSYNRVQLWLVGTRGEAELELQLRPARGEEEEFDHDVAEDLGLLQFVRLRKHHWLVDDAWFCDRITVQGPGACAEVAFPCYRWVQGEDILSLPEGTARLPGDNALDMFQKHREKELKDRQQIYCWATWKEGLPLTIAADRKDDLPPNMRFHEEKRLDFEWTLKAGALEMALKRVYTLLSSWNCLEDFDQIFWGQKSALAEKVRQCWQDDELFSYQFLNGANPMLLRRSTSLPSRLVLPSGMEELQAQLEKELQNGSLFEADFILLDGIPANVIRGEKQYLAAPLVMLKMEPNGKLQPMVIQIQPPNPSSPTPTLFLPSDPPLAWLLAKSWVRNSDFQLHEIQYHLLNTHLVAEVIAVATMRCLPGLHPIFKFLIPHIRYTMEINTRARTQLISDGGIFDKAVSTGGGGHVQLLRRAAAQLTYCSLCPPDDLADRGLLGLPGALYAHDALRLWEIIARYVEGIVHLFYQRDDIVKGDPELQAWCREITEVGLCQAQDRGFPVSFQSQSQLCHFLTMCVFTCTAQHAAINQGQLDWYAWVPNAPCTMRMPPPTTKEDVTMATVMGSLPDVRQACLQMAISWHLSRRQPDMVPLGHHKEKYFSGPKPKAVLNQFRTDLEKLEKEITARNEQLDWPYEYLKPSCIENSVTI
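Hydroperoxide product was detected by ferrous iron/xylenol orange as the 573 to 405 nm absorbance ratio. Arachidonic acid at 40 uM (final) was turned over for 30 min at room temperature by 150 nM human 12hLO, pH 7.0 Hepes buffer, after 15 min compound preincubation.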
PINK1 expr mod: A Quantitative High throughput Screen to Identify Chemical Modulators of PINK1 Expression. PINK1 immunofluorescence, high-content cytometry, 24 h. AID 624263, 2012. 0.2% of 410,000 active. Potency, µM (top dose mostly 76.6 µM), usual class: activators; active means well fitted activation curve with a large enough effect; inconclusive means small, poorly fitted or top-dose-only effect; cell line not stated here; further: nearly all actives have a fitted effect of over 65% in size
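Decision-based qHTS: stable cells, 24 h exposure to five compound concentrations, CCCP as control. Fixed cells stained for PINK1 plus nuclear, mitochondrial and cell markers, cytometer read.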
MCF10A rerep: A quantitative high throughput screen for small molecules that induce DNA re-replication in MCF 10a normal breast cells. MCF 10A DNA re-replication, Hoechst nuclear intensity, 48 h. 2.9% of 350,000 active. Potency, µM (highest dose often 46.1 µM), usual class: activators; further: nearly all actives have a fitted effect of over 50% in size
KB-V1 MDR tox: qHTS assay for MDR1-selective chemotherapeutics: Primary screen using the drug-selected MDR subline cells KB-V1; KB-V1 MDR cells viability, CellTiter-Glo, 72 h; 3.4% of 400,000 active; Potency, µM (highest dose often 46.1 µM), hits mostly cytotoxic; further: nearly all actives have a fitted effect of over 60% in size
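Cytotoxicity toward P-gp-expressing KB-V1 cells was determined as loss of CellTiter-Glo luminescence after 72 h at 37 degrees C. Compounds were tested in quantitative HTS format across a concentration range, with curves fitted to normalized data.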
Large screens that a line does not name were inactive. Unless noted, the call rests on the fitted dose curve; in most records, active means well fitted curve in the direction sought with a large enough effect; inconclusive means small, poorly fitted or top-dose-only effect, or another doubt; inactive means no such curve, though single readings can be large; an effect the other way counts as inactive or inconclusive.

c1ccc2c(c1)NC1(CCCCCC1)n1c-2nc2ccccc21	none
Cc1cc(C)nc(NC(=O)Nc2ccc(F)cc2)c1	none (no result: KB-3-1 cytotox, SW480 rereplic, PINK1 expr mod, MCF10A rerep, KB-V1 MDR tox)
CCc1cc(N(C)Cc2noc(C3CC3)n2)n2nc(C)c(C)c2n1	none (no result: KB-3-1 cytotox, SW480 rereplic, PINK1 expr mod, MCF10A rerep, KB-V1 MDR tox)
Fc1cccc2sc(Nc3nc4cc5c(cc4s3)OCO5)nc12	MCF10A rerep 10µM
CCc1ccc2[nH]c(=O)c(CN(Cc3ccccc3OC)Cc3nnnn3Cc3ccco3)cc2c1	KB-3-1 cytotox 20.6µM, SW480 rereplic inconclusive, MCF10A rerep inconclusive, KB-V1 MDR tox inconclusive
CCc1nc2ccccc2n1Cc1ccccc1OC	KB-3-1 cytotox inconclusive, KB-V1 MDR tox 15µM
Cc1cc(=O)[nH]c2ccc(Cl)cc12	KB-3-1 cytotox 2.3µM, KB-V1 MDR tox inconclusive
O=S(=O)(N[C@H]1CO[C@H]2[C@@H]1OC[C@@H]2n1cc(CC2CCCCC2)nn1)c1cccs1	none (no result: KB-3-1 cytotox, SW480 rereplic, PINK1 expr mod, MCF10A rerep, KB-V1 MDR tox)
CCOc1ccc(-c2nc(N)ncc2-c2ccc(OC)cc2)c(O)c1	KB-3-1 cytotox inconclusive, SW480 rereplic inconclusive, KB-V1 MDR tox 7.3µM
Cc1ccc(C)c(NC(=O)C(Sc2ccccc2)c2ccccc2)c1 (stereo unspecified)	none (no result: KB-3-1 cytotox, SW480 rereplic, PINK1 expr mod, MCF10A rerep, KB-V1 MDR tox)
COc1ccc(NC2=Nc3ccccc3N3C2=Nc2c(c(C)nn2-c2ccc(C)cc2)C3c2cccnc2)cc1 (stereo unspecified)	SW480 rereplic 2.91µM, MCF10A rerep 4.61µM, KB-V1 MDR tox inconclusive
CCc1cc(=O)oc2cc(OS(=O)(=O)c3sc(C(=O)OC)c(C)c3C(=O)OC)ccc12	none (no result: KB-3-1 cytotox, SW480 rereplic, PINK1 expr mod, MCF10A rerep, KB-V1 MDR tox)
Cc1ccc(NN2C(=O)C=C(c3ccccc3)C2=O)cc1	SW480 rereplic 8.2µM, 12-LOX inh inconclusive, MCF10A rerep 8.2µM
Cc1cccc(-n2c(SCC(=O)c3ccccc3)nnc2-c2ccc(Br)cc2)c1	12-LOX inh inconclusive (no result: KB-3-1 cytotox, SW480 rereplic, MCF10A rerep, KB-V1 MDR tox)
COc1cc(-c2nc3c4c5c(sc4ncn3n2)CCCC5)ccc1OC(F)F	none (no result: KB-3-1 cytotox, SW480 rereplic, PINK1 expr mod, MCF10A rerep, KB-V1 MDR tox)
Cc1nn(Cc2cccc(F)c2)c(C)c1NC(=O)c1ccc(COc2ccccc2Cl)cc1	12-LOX inh inconclusive, MCF10A rerep inconclusive, KB-V1 MDR tox 2.6µM
OC(c1cc(-c2cccc(Cl)c2)nc2ccccc12)C1CCCCN1 (stereo unspecified)	SW480 rereplic inconclusive, 12-LOX inh 35.5µM, MCF10A rerep inconclusive, KB-V1 MDR tox inconclusive
Clc1ccc(Cn2c(CN3CCOCC3)nc3ccccc32)c(Cl)c1	none (no result: KB-3-1 cytotox, SW480 rereplic, PINK1 expr mod, MCF10A rerep, KB-V1 MDR tox)
CCOC(=O)c1ccc(NC(=O)CN2C(=O)NC3(CCOCC3)C2=O)cc1	none (no result: KB-3-1 cytotox, SW480 rereplic, PINK1 expr mod, MCF10A rerep, KB-V1 MDR tox)
CC(CC(=O)Nc1cccc(O)c1)(C(=O)O)c1ccccc1 (stereo unspecified)	none (no result: KB-3-1 cytotox, SW480 rereplic, PINK1 expr mod, MCF10A rerep, KB-V1 MDR tox)
CC1CCCN(C(=O)CCc2ncc(-c3ccc(F)cc3F)o2)C1 (stereo unspecified)	none (no result: KB-3-1 cytotox, SW480 rereplic, PINK1 expr mod, MCF10A rerep, KB-V1 MDR tox)
CN(C)C(=O)c1cc(Cl)ccc1F	none (no result: KB-3-1 cytotox, SW480 rereplic, PINK1 expr mod, MCF10A rerep, KB-V1 MDR tox)
COCCNC(=O)CCc1ncc(-c2ccc(Cl)cc2Cl)o1	none (no result: KB-3-1 cytotox, SW480 rereplic, PINK1 expr mod, MCF10A rerep, KB-V1 MDR tox)
NC(=S)NN=C(Cc1ccccc1)Cc1ccccc1	KB-3-1 cytotox inconclusive, 12-LOX inh 11µM, KB-V1 MDR tox inconclusive
CN1CCN(CCCNC(=O)CCCOc2cc(=O)n(C)c3ccccc23)CC1	none
CCOc1cccc(C2C=C(c3ccc4c(c3)OCO4)NC(c3ccc(Cl)cc3)N2)c1O (stereo unspecified)	KB-3-1 cytotox 10µM (no result: SW480 rereplic, 12-LOX inh, MCF10A rerep)
Cc1c(C(=O)NCc2cccc(C(F)(F)F)c2)sc(=O)n1Cc1ccc(F)cc1	KB-V1 MDR tox inconclusive (no result: SW480 rereplic, MCF10A rerep)
Cc1ccc2c(Cl)c(C(=O)Nc3ccc4c(c3)OCO4)sc2c1	SW480 rereplic 21µM, MCF10A rerep inconclusive
COc1ccc(CCN(C(=O)C(F)(F)F)C(C(=O)NC2CCCC2)c2cccs2)cc1OC (stereo unspecified)	KB-V1 MDR tox 9.2µM (no result: PINK1 expr mod)
COCCn1c(=N)c(C(=O)NCCc2ccc(OC)cc2)cc2c(=O)n3cccc(C)c3nc21	SW480 rereplic inconclusive, MCF10A rerep inconclusive
